In the library only some 10% were active in any assay of this set; here they are far more common.
G9a inh = G9a (human) methyltransferase inhibition; Q96KQ7; G9a H3K9 monomethylation, AlphaScreen, 2 h; Potency, µM (series often up to 102 µM), inactives show top-dose activity, negative = inhibition, usual class: inhibitors; actives 8.8% (n = 350,000); AID 504332; further: potency means the concentration at half of the fitted maximal effect; nearly all actives have a fitted effect of over 75% in size
Target sequence (Q96KQ7 913-1193 limits assumed): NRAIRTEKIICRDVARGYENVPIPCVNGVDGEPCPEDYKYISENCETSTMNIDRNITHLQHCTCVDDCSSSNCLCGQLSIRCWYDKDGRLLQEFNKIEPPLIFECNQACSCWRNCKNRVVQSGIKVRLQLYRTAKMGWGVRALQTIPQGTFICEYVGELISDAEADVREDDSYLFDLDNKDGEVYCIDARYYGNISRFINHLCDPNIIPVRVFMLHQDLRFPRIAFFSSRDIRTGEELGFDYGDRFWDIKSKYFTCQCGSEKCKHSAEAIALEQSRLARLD
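Chemiluminescent proximity detection of H3K9 monomethylation, read after 10 min bead incubation in the dark. Reaction: 20 nM G9a, 500 nM biotin-H3K9 peptide, 20 uM SAM cofactor, 2 h, room temperature, following 15 min enzyme-compound preincubation.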
Sfp PPTase inh = blocks B. subtilis Sfp PPTase activity; Potency, µM, without a hit: largest response in the series, negative = inhibition, usual class: inhibitors; AID 1490; Biochemical Sfp PPTase activity, qHTS; Q9F4F7; actives 3.5% (n = 310,000);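 further: the enzyme is Sfp with the accession as filed and its product quenches rhodamine fluorescence; potency means the concentration at half of the fitted maximal effect; 0% = enzyme reaction without inhibitor and -100% = no enzyme wells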
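Fluorescence-quenching assay: 15 nM Sfp-PPTase preincubated 15 min at room temperature with compound, then 5 uM rhodamine-CoA and 12.5 uM BHQ-2-labelled YbbR peptide added. Fluorescence (ex 525/em 598 nm) read at start and after 30 min; difference gives rate.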
CCT modulator = modulators of cytosolic chaperonin (CCT/TRiC) activity; purified chaperonin ATPase assay, HTRF ADP detection, 30 min; activity change, % (test concentration not listed), hits read low; actives 0.3% (n = 360,000); AID 651819; in the data active means activity change below about -30%
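TRiC at 40 or 20 nM final (batch-dependent) in 30 mM Tris pH 7.4, 100 mM KCl, 5 mM MgCl2, 1 mM DTT, with compound at single 76 uM and 10 uM ATP, 30 min at 37 deg C. ADP detected by HTRF Transcreener, 665/615 ratio.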
PLK1 PBD inh = PLK1 (human) polo-box domain binding inhibition; actives 2.8% (n = 360,000); AID 720504; Potency, µM, for inactives: max response, negative = inhibition, actives largely listed as inhibitors; P53350; Plk1 PBD binding of FITC phosphopeptide, fluorescence polarization; further: potency means the concentration at half of the fitted maximal effect; series mostly up to about 57 µM; nearly all actives have a fitted effect of over 65% in size
MmCpn inh = blocks the Methanococcus maripaludis chaperonin Mm-Cpn; actives 0.031% (n = 330,000); AID 504842; Potency, µM (doses to about 76.9 µM), for inactives: top-dose activity, negative = inhibition, hits mostly inhibitors; purified Mm-Cpn ATPase, ADP Transcreener TR-FRET; further: potency means the concentration at half of the fitted maximal effect; nearly all actives have a fitted effect of over 80% in size
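ATPase turnover read by TR-FRET ADP competition (Eu cryptate antibody/ADP-d2, 665/590 nm): 10uM ATP final, 25nM Mm-CPN final, 30 min 37degC after 10-min compound preincubation, pH 7.4 Tris/KCl/MgCl2/DTT buffer.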
VDR inh = blocks the human vitamin D receptor; VDR-SRC2-3 peptide fluorescence polarization, 2 h; Potency, µM, for inactives: max response, negative = inhibition, most hits filed as inhibitors; P11473; actives 0.93% (n = 400,000); further: potency means the concentration at half of the fitted maximal effect
Target sequence (P11473 whole entry, looked up): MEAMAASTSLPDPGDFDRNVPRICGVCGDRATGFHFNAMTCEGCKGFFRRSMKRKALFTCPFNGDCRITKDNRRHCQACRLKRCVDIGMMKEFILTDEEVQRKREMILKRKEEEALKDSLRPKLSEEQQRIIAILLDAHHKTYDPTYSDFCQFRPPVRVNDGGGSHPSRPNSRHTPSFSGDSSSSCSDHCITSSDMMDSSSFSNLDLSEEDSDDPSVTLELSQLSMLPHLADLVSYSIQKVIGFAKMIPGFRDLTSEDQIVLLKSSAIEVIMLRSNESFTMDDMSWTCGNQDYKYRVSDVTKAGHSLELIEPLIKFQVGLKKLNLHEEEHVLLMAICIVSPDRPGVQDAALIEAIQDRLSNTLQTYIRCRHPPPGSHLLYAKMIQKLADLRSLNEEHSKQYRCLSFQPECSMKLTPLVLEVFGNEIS
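VDR–SRC2-3 interaction, FP format. Cmpds 23 nl via pintool, brief spin, 2 h ambient incubation.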
* marks the source's active call; other numbers are inactive results; ? = inconclusive; . = not tested or not shown; ! = not confirmed by another sample; [ ] = another dose, or the depositor's remark. Unless noted, the call rests on the fitted dose curve; in most records, active means well fitted curve in the direction sought with a large enough effect; inconclusive means small, poorly fitted or top-dose-only effect, or another doubt; inactive means no such curve, though single readings can be large; an effect the other way counts as inactive or inconclusive. Unless noted, on the % scale 0 is the no-effect control and ±100 the full control effect.

SMILES | G9a inh | Sfp PPTase inh | CCT modulator | PLK1 PBD inh | MmCpn inh | VDR inh
CC1=C(C(=O)OC2CCCCC2)C(c2ccc(C)o2)C2=C(CC(C)(C)CC2=O)N1 (configuration not stated) | 2%[12.7 µM] | ? | -2 | -12% | 1% | -17%
COCCNC(=O)Cn1cc(C(=S)N2CCOCC2)c2ccccc21 | 35µM* | 32µM* | 0 | 30µM* | 2% | -9%
O=C(NC1CCCCC1NC(=O)c1ccco1)c1ccco1 (configuration not stated) | -10%[59 µM] | 20% | 0 | -3% | 0% | 3%
COc1cccc(/C=C/c2nc(C#N)c(NCCc3ccc(OC)c(OC)c3)o2)c1 | -39%[59 µM] | . | . | . | . | 8%
Cc1ccc(/C=C/C(=O)O)cc1S(=O)(=O)Nc1ccc(C(=O)O)cc1 | . | -9% | -1 | 27µM* | 2% | -8%
COC(=O)C1=C[C@@H](C(=O)OC)C2C3=C(C(=O)[C@@]2(C)NC(=O)c2ccccc2)[C@H](C)n2c(=O)n(C)c(=O)n2[C@@H]3C1 (some centres not stated) | . | 22% | . | . | . | 4%
COc1ccc(NC(=O)CS(=O)(=O)c2cn(CC(=O)N3CCOCC3)c3ccccc23)cc1OC | 35µM* | 56µM* | -1 | -24% | 4% | 0%
COc1ccc(C(=O)Nc2ccc(S(=O)(=O)NC(C)=O)cc2)cc1[N+](=O)[O-] | 50µM* | 15% | 1 | -9% | 0% | -16%
CCC/C=C(\CCC)C(NC(=O)OCC(C)C)c1ccccc1 (configuration not stated) | . | 30% | . | . | . | .
COc1ccc(-n2c(SCC(=O)Nc3ccccc3OC)nc(O)c(Cc3ccccc3)c2=O)cc1 | . | -13% | 2 | -14% | -3% | 14%
COc1cccc(C(=O)NCCS(=O)(=O)NCc2cccs2)c1 | 35µM* | . | 0 | -11% | 0% | 6%
C#CCOCCOCCOCCNc1nc(N2CCN(C(=O)[C@H](Cc3cc4ccccc4[nH]3)n3cc([C@@H](N)CC(C)C)nn3)CC2)nc(N2CCN(C(=O)[C@H](Cc3cc4ccccc4[nH]3)n3cc([C@@H](N)CC(C)C)nn3)CC2)n1 | ? | 16µM* | 1 | 0% | . | 19%
CCOc1ccc(CNCc2ccccc2Cl)cc1 | 1% | 20% | -1 | 4% | 0% | 13%
O=C(Nc1ccc(N2CCN(Cc3ccccc3)CC2)cc1)c1ccco1 | 79µM* | 10% | -2 | 7% | 1% | -12%
COc1ccc(OCCCN2CCCCCC2)cc1 | 15%[2.33 µM] | -3% | -2 | -11% | 2% | -5%
COc1cc2c(cc1OC)CN(CC(=O)NC(=O)NCc1ccccc1)CC2 | 56µM* | -8% | 1 | 9% | -2% | 9%
Cc1ccc(/C=C2/C(=O)ON=C2c2ccccc2)o1 | 13µM* | 14µM* | -1 | 0.67µM* | 0% | 23%
CCN(CC)C(=O)CSc1nc2sc3c(c2c(=O)n1CCCOC)CCC3 | -10%[0.501 µM] | 7% | 3 | 24µM* | -3% | ?
Cc1cc(CNC(=O)CC2C(=O)NCCN2Cc2ccccc2)nn1C (configuration not stated) | 45µM* | 6% | -2 | -8% | -2% | 5%
Cc1cc(/C=C2\Cc3ccccc3C2=O)c(C)n1-c1ccccc1 | 11%[59 µM] | -20% | 0 | -20% | -5% | -8%
CCC(C)NC(=O)CSc1nnc(-c2ccc(C)cc2)c(-c2ccc(C)cc2)n1 (configuration not stated) | -8%[59 µM] | . | . | . | . | 8%
COC(=O)C1=C(O)/C(=C\c2ccc(CNC(=O)C(=O)Nc3ccc(C)cc3)o2)N=C1C | 32µM* | 13µM* | 0 | -28% | -5% | 16%
C=CCN1C(=O)/C(=C\c2cccs2)C(C(=O)OC)=C1C | 50µM* | 0% | -1 | -5% | 1% | -7%
Cc1ccc(CNS(=O)(=O)c2ccc3[nH]c4c(c3c2)CCCCC4)cc1 | -53%[59 µM] | . | . | . | . | 8%
CCOC(=O)CCCc1ccc(/C(C)=N/NC(N)=S)cc1 | . | 56µM* | 2 | -8% | 0% | ?
SMILES | G9a inh | Sfp PPTase inh | CCT modulator | PLK1 PBD inh | MmCpn inh | VDR inh
COC(=O)/C(N=Nc1cccc(C(F)(F)F)c1)=C(\C)O | 3%[59 µM] | 22% | -6 | -4% | -2% | 16%
CCOCCSC1=C(C#N)C(c2cccs2)C(C(C)=O)=C(C)N1 (configuration not stated) | ? | 5% | -7 | -11% | 1% | 15%
CCNc1ncc2nc(-c3cccc(C#N)c3)c(=O)n(C)c2n1 | -4%[12.7 µM] | -20% | . | . | . | -11%
COc1cc(S(=O)(=O)NCCc2c(C)[nH]c3ccc(C)cc23)ccc1Br | ? | . | . | . | . | 10%
O=C1/C(=C\c2cccnc2)SC(=S)N1C1CCS(=O)(=O)C1 (configuration not stated) | ? | 79µM* | -2 | -19% | 2% | -8%
Cc1ccc(CNC(=O)C2CCN(S(=O)(=O)c3ccc4[nH]c(=O)ccc4c3)CC2)cc1 | 3%[59 µM] | . | . | . | . | -2%
CN1CCN(NC(=O)c2ccc(Br)s2)CC1 | -7% | 15% | -3 | 30µM* | 0% | ?
Oc1ccccc1C=NN=Cc1c(O)ccc2ccccc12 | . | . | -5 | -1% | . | -22%
C/C(=N\NC(=O)c1cc(-c2ccco2)nc2ccccc12)c1cccnc1 | 40µM* | 1% | -2 | -19% | 1% | 0%
Cc1ccccc1Nc1nnc(SCc2cc(=O)n3ccsc3n2)s1 | ? | ? | 1 | -8% | -22% | 11%
Cc1cc(C)c(C)c(S(=O)(=O)N2CCN(C(=O)CCC(=O)N3CCOCC3)CC2)c1C | -3%[12.7 µM] | 24% | -3 | -6% | 0% | -20%
CN(C)CCCN1c2ccccc2Sc2ccc(Cl)cc21 | 71µM*! | 79µM*! | -1 | -4% | 3% | ?
Cc1cccc(C(=O)Nc2sc3c(c2C(=O)N2CCCCC2)CCC(C)C3)c1 (configuration not stated) | -37%[59 µM] | . | . | . | . | -14%
C#CCOCCOCCOCCNc1nc(N2CCN(C(=O)Cn3cc(CCCN=C(N)N)nn3)CC2)nc(N2CCN(C(=O)[C@H](C(C)C)n3cc(CCO)nn3)CC2)n1 | 50µM* | 11% | 0 | 6% | 0% | -13%
CCCCN(Cc1ccco1)C(=O)Cn1ncc2c([nH]c3ccccc32)c1=O | 11%[59 µM] | . | . | . | . | -4%
Cc1ccc(C(=O)Oc2cccnc2)cc1[N+](=O)[O-] | ? | 8% | -2 | ? | 0% | 4%
C#CCCCO/N=C1/C[C@@H](O)[C@@H](O)[C@@H]2[C@@H]3C(=O)N(CCC(=O)OCC)C(=O)[C@H]3CC[C@H]12 | . | 0% | . | . | . | .
Cc1c(Cl)c(C(F)F)nn1CC(=O)NC1C(=O)N2C(C(=O)O)=C(CSc3nnnn3C)CSC12 (configuration not stated) | 28µM* | ? | -1 | ? | 0% | ?
COc1ccc(C)cc1NC(=O)C1C2C=CC(C2)C1C(=O)O (configuration not stated) | -38% | -24% | -21 | -11% | 1% | -12%
CCOC(=O)C(C)Sc1nc(-c2ccco2)cc(C(F)(F)F)c1C#N (configuration not stated) | 40µM* | -2% | 0 | -20% | -3% | -26%
O=C(Nc1ccccc1N1CCCC1)C1CCN(S(=O)(=O)c2ccccc2)CC1 | 50µM* | . | 1 | 1% | 0% | -3%

Assay outcomes: PubChem BioAssay, National Center for Advancing Translational Sciences (NCATS)
